This note sets out measurements from PubChem BioAssay (NCATS).

The structures appear in SMILES notation. Inconclusive results are not listed. Entries that show only a call come without a potency. Activity calls are given as the source filed them. Calls follow the shape of the full dose curve; tested in HEK293 reporter line.
Potency is read from the fitted curve at half-maximal effect.

The nature of this experiment: qHTS for Inhibitors of the Functional Ribonucleoprotein Complex (vRNP) of Lassa (LASV) Arenavirus: LASV Primary Screen - GLuc reporter signal (AID 1347082). Also: nearly all actives have a fitted effect of over 60% in size. Particulars: LASV minigenome vRNP, Gaussia luciferase reporter; series mostly up to 57.5 µM. (In general: In qHTS, concentration-response curves come from the screen itself.)
For `COCCOCCOCCOCCOC`, the Potency entry is “inactive”.

`COc1cc2oc(=O)ccc2cc1[C@H](O)[C@@H](O)C(C)(C)O`: the Potency result was “inactive”.

For the molecule `COc1ccc(C[C@H]2c3cc(O)c(OC)cc3CC[N+]2(C)[O-])cc1O` (stereo not given in full), the Potency entry is “inactive”.

Consider `O=C(Nc1ncc(SCCN2CCCC2)s1)[C@]1(c2ccc(S(=O)(=O)C3CC3)cc2)C[C@@H]1C1CCCCC1`, for which the Potency entry is “inactive”.

In the case of `CC(C)c1noc(N2CCC(COc3ccc(-c4ccc(S(C)(=O)=O)cc4)nc3)CC2)n1`, the Potency entry is “inactive”.

Take `COc1cc(C(=O)O)ccc1O`: the Potency result was “inactive”.

For the molecule `CC(=O)C1CCC2C3CCC4=CC(=O)C=CC4(C)C3CCC12C` (stereo not given), the Potency result was “inactive”.

As for `O=C(O)[C@@H]1Cc2c([nH]c3ccccc23)C2CCC(=O)N21` (stereo not given in full), the Potency entry was “inactive”.

As to `C=C1C2C[C@H](O)C(C)(C)[C@@]2(O)[C@H](O)C[C@]23C[C@@](C)(O)[C@H](CC[C@H]12)[C@H]3O` (stereo not given in full), the Potency entry is “inactive”.

For `CN1CC(=O)N2C(Cc3c([nH]c4ccccc34)[C@H]2c2ccc3c(c2)OCO3)C1=O` (stereo not given in full), the Potency result was “inactive”.

For `CC1CC(C)C(=O)C1=O` (stereo not given), the Potency result is “inactive”.

With `COC1[C@@H](OC)C[C@H](C)[C@@H](OC)C2=CC(=O)C=C(NC(=O)/C(C)=C/C=C\[C@H](OC)[C@@H](OC(N)=O)/C(C)=C/[C@@H]1C)C2=O` (stereo not given in full), the activity change, negative = inhibition was 1.65% [at 5.82 µM] (inactive).

As to `COc1ccc(CC(=O)c2ccc(OC3OC(CO)C(O)C(O)C3O)cc2O)cc1` (stereo not given), the Potency entry is “inactive”.

For `COc1c2c(c(OC)c3c1c(=O)c1ccccc1n3C)OCO2`, the Potency result is “inactive”.

On to `C[C@H]1CCC2[C@](C)(CO)[C@@H](O)CC[C@]2(C)[C@@]12CCC(CO)(CCO)O2` (stereo not given in full), for which the Potency result is “inactive”.

`CC(C)=CC(=O)O`: the Potency entry is “inactive”.

For the molecule `CC1=CCC(C(C)C)C=C1` (stereo not given), the Potency result was “inactive”.

With `C=C(C)[C@@H]1CC[C@]2(C(=O)O)CC[C@]3(C)C(CCC4[C@@]5(C)CC[C@H](O)C(C)(C)C5CC[C@]43C)C12` (stereo not given in full), the Potency entry was “inactive”.

On to `C[C@@H](O)CCCCn1c(=O)c2c(ncn2C)n(C)c1=O`, for which the Potency entry was “inactive”.

Take `COc1c2c(nc3occc13)C(CC=C(C)C)(OC)C(=O)C=C2` (stereo not given): the Potency result was “inactive”.

For the molecule `CC/C=C\CCCCCO`, the Potency entry was “inactive”.

As for `C[C@H]1O[C@@H](n2cc(F)c(=O)[nH]c2=O)[C@H](O)[C@H]1O`, the Potency result is “inactive”.

With `CC1=CC2OC3CC4OC(=O)C=CC=CC(=O)OCCC(C)C(O)C(=O)OCC2(CC1)C4(C)C31CO1` (stereo not given), the Potency result was “inactive”.

As for `C=CC(C)(O)CCC=C(C)C` (stereo not given), the Potency result was “inactive”.

Regarding `CC1=CCC[C@H]2[C@H](C1)C(=O)C[C@@H](C)[C@]2(C)CC/C(=C/CO)CO`, the Potency result is “inactive”.

As for `CC/C=C\C[C@H](O)/C=C/C=C\C/C=C\C/C=C\CCCC(=O)O`, the activity change, negative = inhibition is -0.193% [at 0.757 µM] (inactive).

For the molecule `CCn1c(-c2nonc2N)nc2cncc(CNC3CCNCC3)c21`, the Potency was 24.3 µM (active).

On to `C=C(CO)CC1CC(O)[C@]2(C)OC3CC4OC5C[C@]6(C)O[C@]7(C)CCC8OC9C[C@]%10(C)OC%11C(C)=CC(=O)OC%11CC%10OC9C[C@@H](C)C8OC7CC6O[C@]5(C)C/C=C\C4OC3CC2O1` (stereo not given in full), for which the Potency entry is “inactive”.

On to `C/C=C(\C)C(=O)O[C@H]1C[C@@]2(C)CCC(C(C)C)C2(O)CC[C@@]1(C)O` (stereo not given in full), for which the Potency entry was “inactive”.

As to `O=C1C=C(O)c2c(O)cc(O)c(O)c2C1=O`, the Potency result is “inactive”.

Take `CCCC/C=C/C=C\C=O`: the Potency result is “inactive”.

As for `CC1(C)CCC[C@]2(C)[C@H]3CC(=O)O[C@]3(C)CC[C@@H]12`, the Potency result was “inactive”.

Consider `CC(C)=CCC/C(C)=C/CC/C(C)=C/CCC1(C)CCc2cc(O)ccc2O1` (stereo not given), for which the Potency result was “inactive”.

On to `CCC(C)c1nccnc1OC` (stereo not given), for which the Potency entry was “inactive”.

`O=C(O)Cc1ccc(O)cc1`: the Potency result is “inactive”.

Take `CS(=O)(=O)N1CCN(Cc2cc3nc(-c4cccc5[nH]ncc45)nc(N4CCOCC4)c3s2)CC1`: the Potency was 1.72 µM (active).

For `CC1(C)C2CC1[C@@](C)(O)[C@H](O)C2` (stereo not given in full), the Potency entry is “inactive”.

`OC(CC(O)c1ccccc1)c1ccccc1` (stereo not given): the Potency result was “inactive”.

For the molecule `CO[C@H]1[C@@H]2C=CO[C@@H](O[C@H]3O[C@@H](CO)[C@H](O)[C@@H](O)[C@@H]3O)[C@@H]2[C@@]2(CO)O[C@@H]12`, the Potency entry is “inactive”.

For the molecule `CC1=C(/C=C/C(C)=C/C=C/C(C)=C/C=C/C=C(C)/C=C/C=C(\C)C=O)C(C)(C)CCC1`, the Potency entry is “inactive”.
